{"source": "ChEMBL document CHEMBL3988442", "about": "“University of Dundee, Small-Polar-MMV Screening Library” (2021)", "note": "Out of some 48,000 compounds screened, about 13,000 (27%) showed an effect of 50% or more. The list shows a part of the results."}
{"system": "Wolbachia pipientis", "assay": "Anti-Wolbachia Cell-Based Screen", "type": "functional", "set-up": "scale not given: in the data most compounds retested in dose-response had high values", "details": "5 µM", "units": {"Percent Effect": "%"}}
{"smiles": "O=C(CCc1nc(Cl)n[nH]1)N1CCC2(CCCNC2=O)C1", "note": "(stereo unspecified)", "Percent Effect": 7.017}
{"smiles": "CC(C)c1cc(N2CCC(N)CC2)n2nccc2n1", "Percent Effect": -3.508}
{"smiles": "O=C(O)C(F)(F)F.O=C1CCCN1Cc1nnn2c1CN(c1cccnc1)CCC2", "Percent Effect": 87.49}
{"smiles": "CC(CC#N)N(C)Cc1ccc(F)cc1C#N", "note": "(stereo unspecified)", "Percent Effect": 3.658}
{"smiles": "Cc1noc(C)c1CNCC1Cn2nncc2CO1.O=C(O)C(F)(F)F", "note": "(stereo unspecified)", "Percent Effect": 106}
{"smiles": "Cc1c[nH]c(CN2CCCCC2CCn2cccn2)c(C)c1=O", "note": "(stereo unspecified)", "Percent Effect": 21.06}
{"smiles": "Cc1nc(CNC(=O)CC2C(=O)NCCN2CCC(C)C)n[nH]1", "note": "(stereo unspecified)", "Percent Effect": 13.35}
{"smiles": "CCCNC(=O)N1CCCC2(CCC(=O)N(CCc3c[nH]cn3)C2)C1", "note": "(stereo unspecified)", "Percent Effect": 12.8}
{"smiles": "Cc1cc(C)nc(NC2CC(=O)N(C)C2)n1", "note": "(stereo unspecified)", "Percent Effect": -15.96}
{"smiles": "Cc1ccc(OCC(=O)Nc2ncccc2OC(F)F)cc1", "Percent Effect": -8.184}
{"smiles": "CCC(O)(CNCc1cc[nH]n1)c1ccc(Br)cc1", "note": "(stereo unspecified)", "Percent Effect": 7.461}
{"smiles": "OCC1(CC2CCCCO2)CCN(c2cnc3ccccc3n2)CC1", "note": "(stereo unspecified)", "Percent Effect": -13.06}
{"smiles": "Cc1cccc(C(C)(C)CNC(=O)CCSc2nnnn2C)c1", "Percent Effect": -0.1425}
{"smiles": "Cn1ncc2ccc(C3CCCN(Cc4cccs4)C3)nc21", "note": "(stereo unspecified)", "Percent Effect": 161.9}
{"smiles": "CN(Cc1nc(-c2cccnc2)no1)C(=O)c1cccn1C", "Percent Effect": -3.845}
{"smiles": "COc1cccc(CN2CCN(Cc3ccc4nonc4c3)CC2=O)c1", "Percent Effect": -14.94}
{"smiles": "COc1c(CNC2CCc3cc(C)ccc32)c(C)nn1C", "note": "(stereo unspecified)", "Percent Effect": 196.3}
{"smiles": "COCC(=O)N1CCCN(c2ncnc3c2CCNCC3)CC1", "Percent Effect": 1.266}
{"smiles": "Cc1csc(N2CCCN(C(=O)c3ccsc3)CC2)n1", "Percent Effect": 30.07}
{"smiles": "CN1CCCC(C(=O)N2CCC(Oc3ccccn3)CC2)C1", "note": "(stereo unspecified)", "Percent Effect": -2.88}
{"smiles": "Cc1nn(CC(=O)N2CCC3(CN(C)C(=O)O3)C2)c(=O)c2ccccc12", "note": "(stereo unspecified)", "Percent Effect": 94.98}
{"smiles": "O=C(Nc1cnccn1)[C@H]1C[C@H]2OCC[C@H]2N(c2ncc(F)cn2)C1", "Percent Effect": 2.565}
{"smiles": "CN1CCc2onc(Cn3cccc3)c2C1.O=C(O)C(F)(F)F", "Percent Effect": -7.222}
{"smiles": "Cc1cccc(C(=O)NCc2ccc(OCCN(C)C)cc2)c1C", "Percent Effect": -6.28}
{"smiles": "CC(=O)N(Cc1ncc(C)o1)C1CCN(Cc2csc(C)n2)C1", "note": "(stereo unspecified)", "Percent Effect": 123.5}
{"smiles": "CNc1ccnc(N(C)Cc2cc(-c3cccs3)n[nH]2)n1", "Percent Effect": 8.932}
{"smiles": "CCC(CC)n1ncc(C(=O)NS(=O)(=O)c2ccsc2)c1C", "Percent Effect": -0.139}
{"smiles": "CN(C)S(=O)(=O)N1CC[C@]2(C[C@H](OCc3ccccn3)CO2)C1.O=C(O)C(F)(F)F", "Percent Effect": 14.62}
{"smiles": "CC(=O)N[C@H]1CCN(c2nc(C)nc3c2c(C)nn3C)C1", "Percent Effect": -0.02014}
{"smiles": "COc1c(CNCc2cccnc2N2CCCCC2)c(C)nn1C", "Percent Effect": 105.9}
{"smiles": "O=C(NCCNc1ncccn1)NCCSC(F)(F)F", "Percent Effect": -9.16}
